HT1080-NT tox: kills 2HG-producing HT-1080-NT fibrosarcoma cells; HT-1080-NT fibrosarcoma viability, CellTiter-Glo ATP luminescence, 48 h; AID 686970; Potency, µM (highest dose often 46.1 µM), inactives show at the top dose activity, negative = less viability, hits mostly cytotoxic; 360,000 compounds, 1.6% hits;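 further: NT is the 2HG producing partner of a matched IDH1 knockdown line; potency means the concentration at half of the fitted maximal effect; 0% = DMSO-treated cells and -100% = media-only wells without cells; nearly all actives have a fitted effect of over 55% in size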
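Read-out is CellTiter-Glo luminescence after 10 minutes at room temperature, following 48 hours' compound treatment of HT-1080-NT cells (750 cells/well, RPMI, 5% FBS, 37 degrees C).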
HT1080 IDH1KD tx: toxicity to HT-1080 IDH1 knockdown cells (counter line) | HT-1080 IDH1 knockdown viability, ATP luminescence, 48 h | Potency, µM (top dose mostly 46.1 µM), for the others: top-dose activity, negative = toxicity, actives largely listed as cytotoxic | 360,000 compounds, 2% hits | AID 686971;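 further: potency means the concentration at half of the fitted maximal effect; 0% = DMSO wells and -100% = cell-free medium wells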
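After a 2 h attachment period, IDH1KD HT-1080 cells took pin-transferred compound for 48 h at 37 °C; ATP-based luminescence after 10 min room-temperature reagent incubation reported viability.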
IL1B secr inh: inhibitors of inflammasome signaling (IL-1 beta secretion); THP-1 LPS/ATP IL-1B secretion, AlphaLISA, 16 h; hits give low values; activity change, % at 57.5 µM; 360,000 compounds, 4.7% hits; AID 743279; in the data active means activity change below about -50%; inconclusive means mostly about -30% to -49%
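THP-1 cells pretreated 1 hr with compounds (up to 57.5 uM final), then stimulated with LPS (250 ng/mL final) plus ATP (1.25 mM final); secreted IL-1B measured by AlphaLISA after 16 hr, decreased signal indicating inhibition.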
DT40 TDP1 CPT: growth inhibition of DT40 Tdp1-/-;hTDP1 cells with camptothecin (screen for TDP1 inhibitors); Potency, µM (titrated, usually from 46.2 µM), for inactives: at the highest dose activity change, negative = growth inhibition, hits mostly inhibitors; 420,000 compounds, 12% hits; chicken DT40 Tdp1-/-;hTDP1 cells + 20 nM CPT, ATP luminescence, 48 h; AID 686979; further: potency means the concentration at half of the fitted maximal effect; nearly all actives have a fitted effect of over 55% in size
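Cell growth measured by CellTiter-Glo luminescence after a minimum 48 h, 37 C compound exposure with 20 nM CPT in Tdp1-knockout DT40 cells stably expressing hTDP1, seeded 400/well; qHTS titration format.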
DT40 TDP1 no CPT: qHTS for Inhibitors of human tyrosyl-DNA phosphodiesterase 1 (TDP1): qHTS in cells in absence of CPT; DT40 Tdp1-/- hTDP1 cells, no CPT, ATP luminescence, 48 h; Potency, µM (series often up to 46.2 µM), without a hit: at the top dose activity change, negative = growth inhibition, actives largely listed as inhibitors; 420,000 compounds, 15% hits; further: potency means the concentration at half of the fitted maximal effect; nearly all actives have a fitted effect of over 55% in size
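Growth kinetics read by CellTiter-Glo luminescence after ≥48 hr at 37 °C. Cells: DT40 Tdp1-/- stably carrying human TDP1, 400 per well, compound exposure in the absence of CPT (DMSO vehicle).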
ELG1 repair inh: blocks ELG1-dependent DNA repair in HEK293T cells; HEK293T ELG1-luciferase reporter, luminescence, 16 h; DNA damage induced by 5-fluorouridine; Potency, µM (highest dose often 46.1 µM), for inactives: at the highest dose activity change, negative = inhibition, usual class: inhibitors; 330,000 compounds, 2.3% hits; further: potency means the concentration at half of the fitted maximal effect; nearly all actives have a fitted effect of over 55% in size
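Step one: seed 2,000 cells per well. Step two: pin-transfer compound or DMSO alongside 5-fluorouridine. Step three: incubate 16 hr, 37 °C, 5% CO2. Step four: add ONE-Glo, wait 30 min, read luminescence.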
* hit, by the source's call; ? = inconclusive; . = no result shown; [ ] = another dose, or the depositor's remark. Compounds with a hit are over-represented: about 19% of the library has one in this group of screens. Unless noted, the call rests on the fitted dose curve; in most records, active means well fitted curve in the direction sought with a large enough effect; inconclusive means small, poorly fitted or top-dose-only effect, or another doubt; inactive means no such curve, though single readings can be large; an effect the other way counts as inactive or inconclusive. Unless noted, on the % scale 0 is the no-effect control and ±100 the full control effect.

SMILES	HT1080-NT tox	HT1080 IDH1KD tx	IL1B secr inh	DT40 TDP1 CPT	DT40 TDP1 no CPT	ELG1 repair inh
CCc1cc2cc(C)cc(C)c2nc1SCC(=O)Nc1cc(C)on1	1%	-17%	20	-6%	23%	15%
CC(=O)N1CCCc2ccc(NS(=O)(=O)c3ccc(C)cc3)cc21	-21%	-17%	21	?	26µM*	19%
O=C(CN1C(=O)/C(=C2\SC(=S)N(C3CCS(=O)(=O)C3)C2=O)c2ccccc21)Nc1ccccc1 (stereo not drawn)	-5%	5%	4	?	13µM*	4%
Cc1cc(C)nc(SC2=CS(=O)(=O)c3ccccc32)n1	23µM*	?	-98*	?	18µM*	?
CC(=O)Oc1ccc(-c2csc(Nc3ccccn3)n2)cc1	-20%	?	-24	16µM*	7.3µM*	.
CN1/C(=C\C(=O)C(F)F)C(C)(C)c2ccccc21	3%	5%	20	-7%	-28%	-2%
CC(=O)/C=C1\N(C)c2ccc(C)cc2C1(C)C	-2%	-12%	18	6.5µM*	5.2µM*	-6%
Cc1sc2nc[nH]c(=S)c2c1-c1ccccc1	?	?	11	?	?	?
COc1ccc(N2CCN(c3oc(Cc4cccc5ccccc45)nc3C#N)CC2)cc1	5%[9.24 µM]	0%	-29	?	6.5µM*	0%
CCCc1nc2ccc(Br)cn2c1Cc1ccccc1	-14%	-21%	-7	4.6µM*	2.9µM*	.
Cc1ccccc1NC(=O)CSc1nc2cc3c(cc2cc1C)CCC3	?	?	41	4.6µM*	3.7µM*	7%
CCCCC[n+]1ccn(-c2nc3ccccc3nc2[N-]S(=O)(=O)c2ccc(C)cc2)c1	3%	5%	5	-2%	-5%	?
CCOc1cccc(CN2CCCC(N3CCc4cc(OC)c(OC)cc4C3)C2)c1O (stereo not drawn)	-4%	1%	6	-24%	?	-6%
CCC(=O)N1CCN(c2ccccc2NC(=O)c2ccc([N+](=O)[O-])o2)CC1	?	-27%	-55*	18µM*	18µM*	?
CN1CCC(N(C)C(=O)c2cc(=O)c3ccccc3o2)CC1	6%	11%	-2	7%	8%	-5%
O=C1N=C(N2CCOCC2)S/C1=C/c1ccc(-c2ccc(F)cc2)o1	-29%	?	-23	?	21µM*	?
Cc1ccc(NC(=O)c2ccc3c(c2)C(=O)N(CC2CCCO2)C3=O)cc1C (stereo not drawn)	7%	5%	27	0%	-27%	-9%
c1cc2c3c(c1)c1c(n3CCNC2)CCCC1	.	.	.	?	24µM*	.
CC(=O)Nc1nonc1-c1nnc(SCC(=O)Nc2ccccc2)n1-c1ccccc1	.	.	.	-2%	-26%	.
C/C(=N\NC(=O)C(O)c1ccccc1)c1ccc(Br)s1 (stereo not drawn)	8%	-8%	6	-8%	?	2%
COC(=O)c1nnn(CC(=O)NC(=O)Nc2ccccc2)c1C(=O)OC	6%	1%	-70*	12%	-16%	-2%
O=[N+]([O-])c1ccc(S(=O)(=O)CC(CN2CCOCC2)N2CCOCC2)cc1 (stereo not drawn)	-13%	-8%	-74*	?	?	-11%
Cc1ccc(S(=O)(=O)Nc2ccc(C(=O)Nc3ccncc3)cc2)cc1	7%	3%	8	15µM*	?	?
CSc1ncc(C(=O)Nc2ccccc2)cn1	-3%	2%	?	?	-8%	-1%
COC(=O)C1=CN(c2ccc(Oc3ccccc3)cc2)C(N)=C(C#N)C1c1cccc(F)c1 (stereo not drawn)	-24%	-29%	0	?	8.2µM*	.
SMILES	HT1080-NT tox	HT1080 IDH1KD tx	IL1B secr inh	DT40 TDP1 CPT	DT40 TDP1 no CPT	ELG1 repair inh
Cc1cc(C)c(S(=O)(=O)c2ccc(F)cc2)c(C)c1	-6%	-4%	24	-21%	?	.
O=C(CN1CCN(Cc2ccccc2)CC1)c1ccc(Br)cc1	-3%	?	21	?	-10%	14%
Cc1ccc(C(=O)OCC(=O)NCC2COc3ccccc3O2)cc1 (stereo not drawn)	0%	-6%	8	-13%	-12%	25%
COc1cc(OC)c(N(C)C(=O)Cn2ncc3c(=O)oc4ccccc4c32)cc1Cl	.	.	.	8%	13%	.
O=C(Nc1cc(SCCO)cc([N+](=O)[O-])c1)c1ccc(Br)o1	-2%	0%	-16	?	21µM*	?
Cc1c(Cl)cccc1NC(=O)C(=O)NCCc1csc(-c2cccc(F)c2)n1	.	.	.	-9%	-20%	.
COCC(=O)N1CCC2(CCCN(C(c3ccccc3)c3ccccc3)C2)CC1	.	.	.	8%	?	.
Cc1cc(C)cc(N(CCC(=O)Nc2nnc(C)s2)S(=O)(=O)c2ccc(Cl)cc2)c1	-18%	-22%	30	?	23µM*	?
CCN(C[C@H]1N[C@@](Cc2ccccc2)(C(=O)OC)[C@H]2C(=O)N(Cc3ccccc3)C(=O)[C@@H]12)C(=O)Nc1ccc(C(F)(F)F)cc1	-22%	-20%	?	2.6µM*	3.7µM*	?
Cc1noc(C)c1-c1cncnc1N1CCN(C)CC1	.	.	.	10%	6%	.
COc1ccc(CN2C[C@H](Cc3ccccc3)[C@@H](CC(=O)Nc3ccccc3)C2=O)cc1	-25%	-8%	6	22µM*	16µM*	?
COc1ccc(-c2ccc(C(=O)NCc3ccc(N(C)C)cc3)c3occc23)c(C)c1	-12%	?	-15	?	16µM*	.
COc1cc2cc(NC(C)=O)cc(NCc3ccccc3)c2cc1OC	2%	0%	-9	33%	-17%	?
CCCCNC(=O)C1(C)CCCCN1C(=O)c1ccc2sccc2c1 (stereo not drawn)	19%	10%	11	?	16µM*	.
CCC(/C=C1\Sc2ccc(OC)cc2N1CCO)=C\c1sc2ccc(OC)cc2[n+]1CCO	?	?	-113*	3.3µM*	5.2µM*	?
Cc1ccc(OC(=O)N(C)C[C@@H]2OCc3cn(nn3)CCCC(=O)N([C@H](C)CO)C[C@H]2C)cc1	-7%	7%	-13	-21%	-24%	.
